From PubChem BioAssay AID1159580 (chemical genetic matrix, 2015)
About 2,000 (36%) of roughly 5,500 compounds were called active. Not shown: some 18% with an inconclusive outcome. Cut-off read from the data, not from the text of the source: active = normalized growth mostly below about 0.91 (no sharp cut-off); inconclusive = no clear call, values can overlap the other calls; inactive = mostly above about 0.92. The list shows a part of the results.

Assay: chemical genetic growth profiling, strain panel (AID 1159580);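 note: tested at 20 µM; growth read once vehicle control cultures reached saturation at 30 °C; 1 = growth at the plate median or of vehicle wells; lower values mean less growth of the strain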
Conditions: growth OD

Measured: normalized growth

CN=C(N)NCCCC(N)C(=O)O (stereo unspecified)
inactive: S. cerevisiae deletion strains, locus YAL013W, strain DEP1, hits give low values 1.02 | S. cerevisiae deletion strains, locus YBR021W, strain FUR4, hits give low values 1.03 | S. cerevisiae deletion strains, locus YBR229C, strain ROT2, hits give low values 1.01 | S. cerevisiae deletion strains, locus YCL029C, strain bik1, hits give low values 0.996 | S. cerevisiae deletion strains, locus YDL035C, strain GPR1, hits give low values 1.04 | S. cerevisiae deletion strains, locus YDL074C, strain BRE1, hits give low values 1.05 | S. cerevisiae deletion strains, locus YDL101C, strain DUN1, hits give low values 1.03 | S. cerevisiae deletion strains, locus YDL134C, strain PPH21, hits give low values 1.01 | S. cerevisiae deletion strains, locus YDL185W, strain tfp1, hits give low values 1.02 | S. cerevisiae deletion strains, locus YDL192W, strain arf1, hits give low values 1.01 | S. cerevisiae deletion strains, locus YDR101C, strain arx1, hits give low values 1.01 | S. cerevisiae deletion strains, locus YDR150W, strain NUM1, hits give low values 1.02 | S. cerevisiae deletion strains, locus YDR162C, strain NBP2, hits give low values 1.03 | S. cerevisiae deletion strains, locus YDR318W, strain mcm21, hits give low values 1.04 | S. cerevisiae deletion strains, locus YDR388W, hits give low values 0.993 | S. cerevisiae deletion strains, locus YDR502C, strain sam2, hits give low values 1.01 | S. cerevisiae deletion strains, locus YEL061C, strain CIN8, hits give low values 1.01 | S. cerevisiae deletion strains, locus YER110C, hits give low values 0.997 | S. cerevisiae deletion strains, locus YER155C, strain BEM2, hits give low values 1.01 | S. cerevisiae deletion strains, locus YER167W, strain BCK2, hits give low values 1.05 | S. cerevisiae deletion strains, locus YGL078C, strain dbp3, hits give low values 1.01 | S. cerevisiae deletion strains, locus YGL086W, strain mad1, hits give low values 1.03 | S. cerevisiae deletion strains, locus YGL248W, strain PDE1, hits give low values 1.01 | S. cerevisiae deletion strains, locus YGR078C, strain PAC10, hits give low values 1.04 | S. cerevisiae deletion strains, locus YGR135W, strain pre9, hits give low values 1.02 | S. cerevisiae deletion strains, locus YGR229C, strain SMI1, hits give low values 1.05 | S. cerevisiae deletion strains, locus YGR252W, strain gcn5, hits give low values 1.17 | S. cerevisiae deletion strains, locus YHR030C, strain SLT2, hits give low values 1.01 | S. cerevisiae deletion strains, locus YHR079C, strain IRE1 (second series), hits give low values 0.995 | S. cerevisiae deletion strains, locus YHR094C, strain hxt1, hits give low values 0.986 | S. cerevisiae deletion strains, locus YHR129C, strain ARP1, hits give low values 1.01 | S. cerevisiae deletion strains, locus YHR200W, strain rpn10, hits give low values 1.02 | S. cerevisiae deletion strains, locus YIL066C, strain RNR3, hits give low values 1.03 | S. cerevisiae deletion strains, locus YIL073C, strain SPO22, hits give low values 1.09 | S. cerevisiae deletion strains, locus YIL125W, strain kgd1, hits give low values 1.01 | S. cerevisiae deletion strains, locus YIR030C, strain dcg1, hits give low values 0.997 | S. cerevisiae deletion strains, locus YJL095W, strain BCK1, hits give low values 1.02 | S. cerevisiae deletion strains, locus YJL134W, strain LCB3, hits give low values 1.02 | S. cerevisiae deletion strains, locus YJL168C, strain set2, hits give low values 0.987 | S. cerevisiae deletion strains, locus YJL187C, strain SWE1 (second series), hits give low values 1.02 | S. cerevisiae deletion strains, locus YJR043C, strain POL32, hits give low values 1.06 | S. cerevisiae deletion strains, locus YJR075W, strain HOC1, hits give low values 1.07 | S. cerevisiae deletion strains, locus YKL009W, strain mrt4, hits give low values 1.03 | S. cerevisiae deletion strains, locus YKL068W, hits give low values 1.01 | S. cerevisiae deletion strains, locus YKL085W, strain MDH1 (second series), hits give low values 1.03 | S. cerevisiae deletion strains, locus YKL085W, strain MDH1, hits give low values 1.03 | S. cerevisiae deletion strains, locus YKL190W, strain CNB1, hits give low values 1.02 | S. cerevisiae deletion strains, locus YKR001C, strain vps1, hits give low values 1.02 | S. cerevisiae deletion strains, locus YLR039C, strain RIC1, hits give low values 1.07 | S. cerevisiae deletion strains, locus YLR058C, strain SHM2, hits give low values 1.02 | S. cerevisiae deletion strains, locus YLR102C, strain apc9, hits give low values 0.986 | S. cerevisiae deletion strains, locus YLR262C, strain YPT6, hits give low values 1.1 | S. cerevisiae deletion strains, locus YLR268W, strain sec22, hits give low values 1.01 | S. cerevisiae deletion strains, locus YLR330W, strain CHS5, hits give low values 1.01 | S. cerevisiae deletion strains, locus YLR342W, strain FKS1 (second series), hits give low values 1.09 | S. cerevisiae deletion strains, locus YLR371W, strain rom2, hits give low values 0.975 | S. cerevisiae deletion strains, locus YLR418C, strain cdc73, hits give low values 1.01 | S. cerevisiae deletion strains, locus YML016C, strain PPZ1, hits give low values 1.02 | S. cerevisiae deletion strains, locus YML032C, strain rad52, hits give low values 1.05 | S. cerevisiae deletion strains, locus YML124C, strain tub3, hits give low values 1.01 | S. cerevisiae deletion strains, locus YMR078C, strain ctf18, hits give low values 1 | S. cerevisiae deletion strains, locus YMR223W, strain ubp8, hits give low values 1.04 | S. cerevisiae deletion strains, locus YMR263W, strain SAP30, hits give low values 1.04 | S. cerevisiae deletion strains, locus YMR307W, strain GAS1, hits give low values 1.14 | S. cerevisiae deletion strains, locus YNL067W, strain RPL9B, hits give low values 1.02 | S. cerevisiae deletion strains, locus YNL128W, strain TEP1, hits give low values 1.03 | S. cerevisiae deletion strains, locus YNL153C, strain GIM3, hits give low values 1.03 | S. cerevisiae deletion strains, locus YNL233W, strain BNI4, hits give low values 1.03 | S. cerevisiae deletion strains, locus YNL250W, strain rad50, hits give low values 1.02 | S. cerevisiae deletion strains, locus YNL271C, strain bni1, hits give low values 1.01 | S. cerevisiae deletion strains, locus YNL298W, strain CLA4, hits give low values 1.04 | S. cerevisiae deletion strains, locus YNL307C, strain MCK1, hits give low values 1.02 | S. cerevisiae deletion strains, locus YNL322C, strain KRE1, hits give low values 1.02 | S. cerevisiae deletion strains, locus YNR052C, strain pop2, hits give low values 1 | S. cerevisiae deletion strains, locus YOL006C, strain TOP1, hits give low values 1.05 | S. cerevisiae deletion strains, locus YOL012C, strain htz1 1.01 | S. cerevisiae deletion strains, locus YOL147C, strain pex11, hits give low values 0.995 | S. cerevisiae deletion strains, locus YOR061W, strain CKA2, hits give low values 1.02 | S. cerevisiae deletion strains, locus YOR069W, strain VPS5, hits give low values 1.01 | S. cerevisiae deletion strains, locus YOR136W, strain idh2, hits give low values 1.02 | S. cerevisiae deletion strains, locus YOR144C, strain elg1, hits give low values 1.01 | S. cerevisiae deletion strains, locus YOR184W, strain ser1, hits give low values 1.07 | S. cerevisiae deletion strains, locus YOR316C, strain cot1, hits give low values 0.99 | S. cerevisiae deletion strains, locus YPL055C, strain LGE1, hits give low values 1.1 | S. cerevisiae deletion strains, locus YPL241C, strain CIN2, hits give low values 1.02 | S. cerevisiae deletion strains, locus YPR119W, strain clb2, hits give low values 0.984 | S. cerevisiae deletion strains, locus YPR141C, strain kar3, hits give low values 1.02 | S. cerevisiae deletion strains, locus YPR163C, strain tif3, hits give low values 1 | S. cerevisiae deletion strains, locus YPR167C, strain met16, hits give low values 1.01 | S. cerevisiae deletion strains, strain wtn01, hits give low values 0.994 | S. cerevisiae strains, strain wild type, hits give low values 1.03
